Screening results deposited in PubChem by National Center for Advancing Translational Sciences (NCATS).
The sample as a whole holds a higher share of hits than the screen did.
DT40 TDP1 no CPT = qHTS for Inhibitors of human tyrosyl-DNA phosphodiesterase 1 (TDP1): qHTS in cells in absence of CPT. Potency, µM (series often up to 46.2 µM), for the others: at the top dose activity change, negative = growth inhibition, actives largely listed as inhibitors. DT40 Tdp1-/- hTDP1 cells, no CPT, ATP luminescence, 48 h. 420,000 tested, 15% active; note: potency is the fitted concentration of half-maximal effect; nearly all actives have a fitted effect of over 55% in size
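Compound effects on proliferation are scored in DT40 Tdp1-/-;hTDP1 cells in the absence of CPT. ATP levels (CellTiter-Glo luminescence) are recorded after a ≥48 hr, 37 °C incubation.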
IL1B secr inh = blocks inflammasome-driven IL-1 beta release. 360,000 tested, 4.7% active. THP-1 LPS/ATP IL-1B secretion, AlphaLISA, 16 h; active compounds read low. activity change, % at 57.5 µM; in the data active = activity change below about -50%; inconclusive = mostly about -30% to -49%
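Secreted IL-1B measured by AlphaLISA bead assay after 16 h compound exposure of THP-1 cells; compounds (final up to 57.5 uM) added 1 h before LPS (250 ng/mL) and ATP (1.25 mM) stimulation; lower signal means less secretion.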
HT1080NT lethal = kills 2HG-producing HT-1080-NT fibrosarcoma cells; Potency, µM (top dose mostly 46.1 µM), inactives show at the highest dose activity, negative = less viability, actives largely listed as cytotoxic; HT-1080-NT fibrosarcoma viability, CellTiter-Glo ATP luminescence, 48 h; 360,000 tested, 1.6% active;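 note: NT is the 2HG producing partner of a matched IDH1 knockdown line; potency is the fitted concentration of half-maximal effect; 0% = DMSO-treated cells and -100% = media-only wells without cells; nearly all actives have a fitted effect of over 55% in size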
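Toxicity toward the 2HG-producing NT line was scored as %Activity, normalised to DMSO and no-cell wells, from CellTiter-Glo luminescence after 48 hours' treatment.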
HT1080 IDH1KD tx = HT-1080 IDH1 knockdown cell toxicity (counter line); HT-1080 IDH1 knockdown viability, ATP luminescence, 48 h; Potency, µM (highest dose often 46.1 µM), for the others: at the highest dose activity, negative = toxicity, usual class: cytotoxic; 360,000 tested, 2% active;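 note: potency is the fitted concentration of half-maximal effect; 0% = DMSO wells and -100% = cell-free medium wells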
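Knockdown cells (IDH1KD HT-1080) received compounds 2 h after plating at 750 cells/well and were kept 48 h at 37 °C in 5% FBS RPMI. A CellTiter-Glo luminescence read gave % activity for curve fitting.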
TDP1 cell CPT = growth inhibition of DT40 Tdp1-/-;hTDP1 cells with camptothecin (screen for TDP1 inhibitors); chicken DT40 Tdp1-/-;hTDP1 cells + 20 nM CPT, ATP luminescence, 48 h; Potency, µM (titrated, usually from 46.2 µM), inactives show at the top dose activity change, negative = growth inhibition, usual class: inhibitors; 420,000 tested, 12% active; note: potency is the fitted concentration of half-maximal effect; nearly all actives have a fitted effect of over 55% in size
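Cell growth measured by CellTiter-Glo luminescence after a minimum 48 h, 37 C compound exposure with 20 nM CPT in Tdp1-knockout DT40 cells stably expressing hTDP1, seeded 400/well; qHTS titration format.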
ALOX12 inh = ALOX12 (human) lipoxygenase inhibition | purified 12hLO, xylenol orange hydroperoxide absorbance | 580,000 tested, 1.1% active | P18054 | Potency, µM (top dose mostly 108 µM), inactives show at the top dose activity change, negative = inhibition, hits mostly inhibitors; note: potency is the fitted concentration of half-maximal effect
Target sequence (P18054 whole entry, looked up): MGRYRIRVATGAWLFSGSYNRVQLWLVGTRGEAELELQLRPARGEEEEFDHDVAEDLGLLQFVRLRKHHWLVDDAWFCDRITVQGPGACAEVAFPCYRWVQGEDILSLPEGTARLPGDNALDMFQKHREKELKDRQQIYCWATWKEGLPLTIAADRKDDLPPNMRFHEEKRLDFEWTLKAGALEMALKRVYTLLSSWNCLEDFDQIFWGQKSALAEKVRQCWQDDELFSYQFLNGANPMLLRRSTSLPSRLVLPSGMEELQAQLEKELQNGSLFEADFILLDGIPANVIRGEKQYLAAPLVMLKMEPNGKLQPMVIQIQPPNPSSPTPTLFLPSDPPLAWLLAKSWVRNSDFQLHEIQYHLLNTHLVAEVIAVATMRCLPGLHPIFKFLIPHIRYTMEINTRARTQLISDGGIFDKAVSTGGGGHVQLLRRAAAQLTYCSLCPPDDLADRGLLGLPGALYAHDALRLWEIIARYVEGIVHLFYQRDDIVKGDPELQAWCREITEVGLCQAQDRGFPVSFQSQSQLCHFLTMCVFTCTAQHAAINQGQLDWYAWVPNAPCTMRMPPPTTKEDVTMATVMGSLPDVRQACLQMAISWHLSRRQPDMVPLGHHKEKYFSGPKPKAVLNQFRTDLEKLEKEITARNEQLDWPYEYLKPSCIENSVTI
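Purified human 12hLO (150 nM final) in 25 mM Hepes, 0.01% Triton X-100, pH 7.0 was preincubated 15 min at room temperature with compound. Then 40 uM arachidonic acid was added, 30 min. Hydroperoxide was read by Fe-XO absorbance ratio 573/405 nm.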
* marks the source's active call; other numbers are inactive results; [ ] = another dose, or the depositor's remark. Unless noted, calls come from the whole dose curve; as a rule, active = well fitted curve in the direction sought with a large enough effect; inconclusive = small, poorly fitted or top-dose-only effect, or another doubt; inactive = no such curve, though single readings can be large; an effect the other way counts as inactive or inconclusive. Unless noted, % is set by controls: 0 for no effect and ±100 for the full control effect.

CSCCC(C(=O)NC1CCCC1)n1c(C2CCCC2)nc2ccccc21 (stereo unspecified) was read as DT40 TDP1 no CPT inconclusive, IL1B secr inh -87.8*, HT1080NT lethal 13.1%, HT1080 IDH1KD tx 18.9%, TDP1 cell CPT inconclusive and ALOX12 inh 0.4%.
Screening COc1ccccc1NC(=O)Nc1nc(CC(=O)NC2CCCC2)cs1 returned DT40 TDP1 no CPT 16.4µM*, IL1B secr inh -8.4, HT1080NT lethal 7.4%, HT1080 IDH1KD tx -3.2%, TDP1 cell CPT inconclusive and ALOX12 inh 3.9%.
CC(=O)c1c(N2CCN(C)CC2)[nH]c(-c2ccccc2)nc1=S was read as DT40 TDP1 no CPT 16.4µM*, IL1B secr inh inconclusive, HT1080NT lethal -29.7%, HT1080 IDH1KD tx inconclusive, TDP1 cell CPT inconclusive and ALOX12 inh inconclusive.
COc1cc(NC(=O)CCn2ccn3nc4c(c3c2=O)CCCC4)cc(OC)c1 was read as ALOX12 inh -1.3%.
Screening Cc1onc(-c2ccc(Cl)cc2)c1-c1ccnn1S(=O)(=O)c1cccc(C(F)(F)F)c1 returned DT40 TDP1 no CPT 23.1µM*, IL1B secr inh -19.9, HT1080NT lethal -5.6%, HT1080 IDH1KD tx -24.6%, TDP1 cell CPT inconclusive and ALOX12 inh 18.7%.
`CCOc1ccccc1N(C)C(=O)C1CCCN(c2ncnc3c2nc2n3CCCCC2)C1` (stereo unspecified) gave DT40 TDP1 no CPT -10.8%, TDP1 cell CPT -30.2% and ALOX12 inh -0.6%.
Screening OC1(c2cccnc2)CCN(Cc2ccc3c(c2)CN(Cc2cc(F)cc(F)c2)CCO3)CC1 returned DT40 TDP1 no CPT inconclusive, TDP1 cell CPT 4.9%[9.04 µM] and ALOX12 inh -21.0%.
O=C(Nc1nc(-c2ccc(S(=O)(=O)N3CCCCCC3)cc2)cs1)c1cccs1 was read as DT40 TDP1 no CPT 20.6µM*, IL1B secr inh 9.8, HT1080NT lethal -15.1%, HT1080 IDH1KD tx -19.5%, TDP1 cell CPT inconclusive and ALOX12 inh -6.0%.
Screening C=CCN(Cc1ccccc1)C(C#CC(=C)C)Cc1ccccc1 (stereo unspecified) returned ALOX12 inh 19.2%.
Cc1cccc(NC(=O)c2ccc(N3C(=O)C4C5C=CC(C6CC56)C4C3=O)cc2)c1 (stereo unspecified) was read as DT40 TDP1 no CPT inconclusive, IL1B secr inh 5.6, HT1080NT lethal -11.0%, HT1080 IDH1KD tx -3.3%, TDP1 cell CPT inconclusive and ALOX12 inh -0.7%.
Screening Clc1ccc(SCCOCCN2CCCCC2)cc1 returned DT40 TDP1 no CPT 16.4µM*, IL1B secr inh 0.0, HT1080NT lethal -25.2%, HT1080 IDH1KD tx -25.3%, TDP1 cell CPT inconclusive and ALOX12 inh -12.9%.
Screening Cc1cccc(C)c1NC(=O)CN1CCN(C(=O)CNC(=O)c2ccc(-c3ccccc3)cc2)CC1 returned DT40 TDP1 no CPT 16.4µM*, IL1B secr inh 29.2, HT1080NT lethal 1.7%, HT1080 IDH1KD tx inconclusive, TDP1 cell CPT inconclusive and ALOX12 inh -10.7%.
Screening COc1ccc(NC(=O)C2CCN(C(=O)c3nnn4c3COC(c3ccc(C)cc3)C4)CC2)cc1 (stereo unspecified) returned ALOX12 inh 57.0%.
CCN(CC(=O)NCCc1ccc(S(N)(=O)=O)cc1)Cc1nc2cc(OC)c(OC)cc2c(=O)[nH]1 was read as DT40 TDP1 no CPT -10.8%, IL1B secr inh 20.3, HT1080NT lethal -0.7%, HT1080 IDH1KD tx -1.2%, TDP1 cell CPT 1.0% and ALOX12 inh -2.1%.
`CS(=O)(=O)c1nc([N+](=O)[O-])nn1CCCc1ccccc1` gave DT40 TDP1 no CPT 13µM*, IL1B secr inh -102.7*, HT1080NT lethal inconclusive, HT1080 IDH1KD tx inconclusive and TDP1 cell CPT 6.51µM*.
Screening Cc1ccc(/C=C/C(=O)OC(C)C(=O)c2ccc(C)c(C)c2)o1 (stereo unspecified) returned ALOX12 inh 6.31µM*.
Screening CCc1ccc(S(=O)(=O)Nc2c(NC3CCCCC3)c3ccccc3oc2=O)cc1 returned DT40 TDP1 no CPT inconclusive, IL1B secr inh -63.4*, HT1080NT lethal -23.2%, HT1080 IDH1KD tx -15.0% and TDP1 cell CPT inconclusive.
For COc1ccccc1NC(=O)CCc1c(C)nc2c(-c3ccc(F)cc3)c(C)nn2c1C the results were DT40 TDP1 no CPT inconclusive, IL1B secr inh -2.4, HT1080NT lethal -18.8%, HT1080 IDH1KD tx 2.8%, TDP1 cell CPT 14.6µM* and ALOX12 inh -8.6%.
Screening Cc1ccc(Sc2cc(C(F)(F)F)nc(N(C)C)n2)cc1 returned DT40 TDP1 no CPT inconclusive, IL1B secr inh -21.4, HT1080NT lethal 0.5%, HT1080 IDH1KD tx -1.9%, TDP1 cell CPT inconclusive and ALOX12 inh -3.8%.
For CC1=NN(c2ccc(Cl)cc2)C(=O)C1C(c1cccc(O)c1)c1c(C)[nH]n(-c2ccc(Cl)cc2)c1=O (stereo unspecified) the results were DT40 TDP1 no CPT inconclusive, IL1B secr inh 0.0, HT1080NT lethal 16.4µM*, HT1080 IDH1KD tx inconclusive and TDP1 cell CPT inconclusive.
For COc1cc(NC(=O)Cn2cnc3sc(C)c(S(=O)(=O)N4CCC(C)CC4)c3c2=O)cc(OC)c1OC the results were DT40 TDP1 no CPT 0.4%, TDP1 cell CPT -14.7% and ALOX12 inh -5.8%.
`COc1cccc(CNC(=O)Cn2c(-c3cccc(Cl)c3)nc(C)c(CCO)c2=O)c1` gave ALOX12 inh 6.6%.
Screening O=C(Nc1cccs1)NC1CCCC1 returned DT40 TDP1 no CPT 3.8%, IL1B secr inh 10.2, HT1080NT lethal 3.8%, HT1080 IDH1KD tx 5.5%, TDP1 cell CPT 3.3% and ALOX12 inh inconclusive.
O=C(Nc1cc(C(F)(F)F)ccc1N1CCCCC1)c1ccc(Br)o1 was read as DT40 TDP1 no CPT inconclusive, IL1B secr inh -3.6, HT1080NT lethal 1.5%, HT1080 IDH1KD tx 0.7%, TDP1 cell CPT 18.4µM* and ALOX12 inh 9.3%.
`CCCCc1ccc(C2C3=C(CC(C)(C)CC3=O)NC3=C2C(=O)c2ccccc23)cc1` (stereo unspecified) gave DT40 TDP1 no CPT inconclusive, IL1B secr inh inconclusive, HT1080NT lethal -6.1%, HT1080 IDH1KD tx -18.9%, TDP1 cell CPT inconclusive and ALOX12 inh -28.6%.
O=C(NC1CCCCC1)C(c1ccc(F)cc1)N(Cc1ccco1)C(=O)Cn1nnc2ccccc21 (stereo unspecified) was read as DT40 TDP1 no CPT -15.6%, IL1B secr inh 9.3, HT1080NT lethal -16.6%, HT1080 IDH1KD tx -27.7%, TDP1 cell CPT -23.0% and ALOX12 inh 4.3%.
Screening COc1ccc(NC(=O)c2oc3ccc(S(=O)(=O)N4CCCCC4)cc3c2C)cc1 returned DT40 TDP1 no CPT inconclusive, TDP1 cell CPT inconclusive and ALOX12 inh -15.3%.
`CC(c1ccccc1)N1CCC(CNC(=S)Nc2cccc(Cl)c2)C1` (stereo unspecified) gave DT40 TDP1 no CPT inconclusive, IL1B secr inh -80.3*, HT1080NT lethal 18.4µM*, HT1080 IDH1KD tx 18.4µM*, TDP1 cell CPT inconclusive and ALOX12 inh inconclusive.
For CCCCCCCCN1C(=O)[C@@H](CC(=O)NCCc2ccccc2OC)C[C@@]2(C(=O)OC)C1=C[C@H](COCc1ccccc1)O[C@@H]2C the results were ALOX12 inh 9.7%.
FC(F)(F)c1ccc(-c2ncc[nH]2)cc1 was read as ALOX12 inh 61.2%[176 µM].
For Cc1ccc(C(=O)[C@@H]2[C@H]3C4COC(O4)C(=O)[C@@H]3[C@H]3C=Cc4ccccc4N32)cc1 (stereo partly specified) the results were DT40 TDP1 no CPT -18.0% and TDP1 cell CPT -3.2%.
